# Screening data: PubChem BioAssay, National Center for Advancing Translational Sciences (NCATS)
# ClpP mod: qHTS Assay for Activators of ClpP; ATP-dependent Clp protease proteolytic subunit (Bacillus subtilis (strain 168)), P80244; purified B. subtilis ClpP, FRET peptide cleavage, 20 min; Potency, µM (titrated, usually from 57.5 µM), inactives show at the top dose activity change, negative = active; 1.9% of 340,000 active; AID 651965, 2013; active means well fitted falling curve with a large enough effect; inconclusive means small, poorly fitted or top-dose-only effect; inactive means no such curve, though single readings can be large or run the other way; further: potency means the concentration at half of the fitted maximal effect; the source files actives as falling curves though it sought activators and does not explain the sign; nearly all actives have a fitted effect of over 65% in size
# Target sequence (P80244 whole entry, looked up): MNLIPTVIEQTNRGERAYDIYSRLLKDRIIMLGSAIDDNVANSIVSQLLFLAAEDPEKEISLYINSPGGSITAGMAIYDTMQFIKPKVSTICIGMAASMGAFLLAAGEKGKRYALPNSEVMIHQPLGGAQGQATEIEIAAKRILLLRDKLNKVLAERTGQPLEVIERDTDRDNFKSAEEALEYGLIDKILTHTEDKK
#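 Buffer: 100 mM Tris/HCl pH8, 100 mM KCl, 0.05% low protease BSA, 2.5% glycerol, 0.01% Tween-20. ClpP 10 microg/mL final; 20 min RT; delta FRET normalized to ADEP and DMSO controls.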
# Giardia killer: kills Giardia lamblia; 0.15% of 340,000 active; activity change, % at 7.66 µM, hits read low; Giardia lamblia trophozoite viability; in the data active means activity change below about -80%; inconclusive means between about -30% and that limit;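 further: parasites exposed to compound for two days anaerobically before the ATP read; on the % scale 0 is the no-effect control and ±100 the full control effect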
#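 ATP-content bioluminescence gauges trophozoite survival. Cells (100/well) receive compound and incubate anaerobically for 48 hrs at 37 deg C; detection reagent follows for 15-30 min at room temperature.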
# uPA generation: blocks generation of uPA at the cell surface; cell surface uPA generation assay, qHTS; Potency, µM (highest dose often 38.3 µM), without a hit: at the top dose activity change, negative = inhibition, actives largely listed as inhibitors; 0.31% of 330,000 active; AID 540303; active means well fitted inhibition curve with a large enough effect; inconclusive means small, poorly fitted or top-dose-only effect; inactive means no such curve, though single readings can be large or run the other way; tested in mouse RAW 264.7 cells; further: potency means the concentration at half of the fitted maximal effect; on the % scale 0 is the no-effect control and ±100 the full control effect; nearly all actives have a fitted effect of over 55% in size
# p53 reactivator: restores transcriptional activity of mutant p53. H1299 p53-A138V BP100-luciferase reporter, luminescence, 24 h. Potency, µM (top dose mostly 92.2 µM), inactives show at the highest dose activity change, positive = activation, usual class: activators. 0.063% of 320,000 active; further: potency means the concentration at half of the fitted maximal effect; % of control where 0% means no effect; nearly all actives have a fitted effect of over 45% in size
#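 H1299 (p53-null), stable ts p53-A138V + BP100-Luc; 1000 cells/well, Opti-MEM/10% FBS; cpd 4 pt, 1:5; 24 h, 37 deg C, 5% CO2; detection reagent 10 min RT; luminescence.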
# B2AR arrestin: agonists driving beta-arrestin recruitment to human beta2-adrenergic receptor; P07550; beta-arrestin recruitment to beta2AR, cell-based reporter; Potency, µM (titrated, usually from 46.1 µM), for inactives: at the top dose activation, hits mostly activators; 0.02% of 330,000 active;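 further: potency means the concentration at half of the fitted maximal effect; 0% = DMSO controls and full agonism = EC100 isoproterenol or metaproterenol; nearly all actives have a fitted effect of over 65% in size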
# Target sequence (P07550 whole entry, looked up): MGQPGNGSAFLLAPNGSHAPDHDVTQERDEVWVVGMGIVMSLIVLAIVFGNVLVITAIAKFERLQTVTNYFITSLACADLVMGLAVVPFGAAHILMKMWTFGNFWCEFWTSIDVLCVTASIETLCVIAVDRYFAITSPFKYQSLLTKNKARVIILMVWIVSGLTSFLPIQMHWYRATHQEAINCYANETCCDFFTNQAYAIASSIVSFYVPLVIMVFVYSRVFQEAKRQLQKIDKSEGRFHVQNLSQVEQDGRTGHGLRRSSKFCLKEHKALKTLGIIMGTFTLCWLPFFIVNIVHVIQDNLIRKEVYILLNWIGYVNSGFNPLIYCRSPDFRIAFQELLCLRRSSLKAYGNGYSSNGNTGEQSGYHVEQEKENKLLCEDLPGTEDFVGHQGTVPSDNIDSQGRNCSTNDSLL
# Mito fusion yeast: mitochondrial division inhibition or fusion activation; S. cerevisiae fusion-defective mutant growth rescue, CellTiterGlo 48 h; AID 485298; 0.23% of 320,000 active; Potency, µM (top dose mostly 46.1 µM), without a hit: at the highest dose growth rescue (activation), usual class: activators; further: potency means the concentration at half of the fitted maximal effect; % of control where 0% means no effect; nearly all actives have a fitted effect of over 45% in size
#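 Compounds are tested for their ability to restore growth of mitochondrial fusion-defective yeast strains at non-permissive 37C in YPEG medium over 48 hours. Viability is quantified by luciferase luminescence.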
# ClpP inh valid: Bacillus subtilis ClpP inhibition, validated hit. shares compounds with ClpP mod. purified B. subtilis ClpP, FRET-FV substrate cleavage, 20 min. Potency, µM (titrated, usually from 57.5 µM), inactives show top-dose activity change, negative = inhibition, most hits filed as inhibitors. 40% of 470 active. AID 743245; further: potency means the concentration at half of the fitted maximal effect; on the % scale 0 is the no-effect control and ±100 the full control effect; nearly all actives have a fitted effect of over 70% in size
# * = called active by the depositor; ? = inconclusive; . = no result given. Sampled rows, rich in hits. Any-hit rate of the full collection: about 2.1%. Unless noted, the call rests on the fitted dose curve; in most records, active means well fitted curve in the direction sought with a large enough effect; inconclusive means small, poorly fitted or top-dose-only effect, or another doubt; inactive means no such curve, though single readings can be large; an effect the other way counts as inactive or inconclusive.
SMILES,ClpP mod,Giardia killer,uPA generation,p53 reactivator,B2AR arrestin,Mito fusion yeast,ClpP inh valid
NC(=O)N/N=C/c1ccc(-c2ccc(S(=O)(=O)Nc3ncccn3)cc2)o1,?,-5.0,-1.6%,-1.6%,-0.8%,0.8%,.
CCCC(=O)N1CCc2cc(OC)c(OC)cc2C1c1cc2cc3c(cc2[nH]c1=O)OCO3 (centres undefined),?,11.7,3.2%,.,.,.,.
O=C(c1ccccn1)N(Cc1ccco1)C1(C(=O)NC2CCCC2)CCCCC1,2.51µM*,-16.5,-3.9%,0.1%,-0.3%,-0.9%,-0.5%
O=C1Cc2ccccc2C1=C1C=c2ccccc2=C1,-3.1%,.,.,.,.,.,.
COc1ccc(-c2cc3nc(-c4ccccc4)cc(N4CCC5(CC4)OCCO5)n3n2)cc1,7.08µM*,-1.8,16.3%,-7.1%,-1.4%,22.9%,4.85µM*
Cc1cc(N2CCOCC2)nc2ccc(NC(=O)CCC(=O)N3CCCCC3)cc12,7.08µM*,-17.4,1.8%,62.7%,-1.0%,-3.3%,24.3µM*
Cc1ccc(-c2cc3nc(-c4ccccc4)cc(N4CCOCC4)n3n2)cc1,8.91µM*,-8.8,15.8%,8.3%,0.2%,1.6%,34.3µM*
CCOc1ccc(/C=C/c2nc(C#N)c(Nc3ccc(OC)cc3)o2)cc1,-29.9%,.,.,.,.,.,.
CCCCCCSc1ccc(-c2nc3ccc(C)cn3c2NCc2ccccc2)cc1OC,3.2%,-10.5,2.2%,18.0%,0.1%,8.1%,.
Nc1ccc2c(c1)C=C/C2=C\c1ccccc1,-1.0%,.,.,.,.,.,.
Cc1ccc(-c2cc(C(=O)NCc3ccccc3Cl)c3ccccc3n2)cc1C,4.47µM*,.,.,.,.,.,27.3µM*
COCCCn1c(C(=O)NCCN2CCOCC2)cc2c(=O)n3cccc(C)c3nc21,3.16µM*,-2.6,-9.1%,-10.5%,-0.1%,0.9%,24.3µM*
CCOc1ccc(N(C(=O)CNC(=O)c2ccco2)C(C(=O)NC2CCCC2)c2ccco2)cc1 (centres undefined),3.16µM*,-14.6,-0.2%,25.9%,-0.3%,-4.0%,0.2%
COc1ccc(OC)c(CCNC(=O)CCc2cn(C)c3ccccc23)c1,.,-1.1,4.1%,-4.1%,0.0%,-16.9%,.
Cc1ccccc1-c1nc2c3c(-c4ccccc4)c(-c4ccccc4)oc3ncn2n1,-13.5%,.,.,.,.,.,.
Cc1cc(N)n2ncc(-c3ccccc3)c2n1,-12.1%,-5.2,-5.9%,?,0.5%,6.0%,.
CCCN(C(=O)C(C)Oc1cccc(Cl)c1)c1c(N)n(Cc2ccccc2)c(=O)[nH]c1=O (centres undefined),-0.2%,-1.3,3.0%,0.7%,-0.6%,1.6%,.
CN(C)c1ccc(/C=C/c2sc3ccccc3[n+]2CCCCI)cc1,1.3%,.,.,.,.,.,.
CC(=O)N1c2ccc(S(=O)(=O)N3CCCC(C(=O)N4CCCC(C)C4)C3)cc2CC1C (centres undefined),-2.8%,-3.6,-1.7%,0.3%,-0.2%,9.8%,.
CN1c2ccccc2Oc2nnc(Cl)cc21,.,-5.6,2.1%,-8.9%,-0.2%,7.1%,.
COc1ccc(-c2oc3ncn4nc(COc5ccc(Cl)cc5)nc4c3c2-c2ccc(OC)cc2)cc1,34.9%,.,.,.,.,.,?
c1ccc2nc(-c3nc4ccccc4o3)ccc2c1,8.91µM*,?,.,8.4%,0.0%,-5.2%,21.7µM*
c1cncc(-c2nnc(-c3ccco3)o2)c1,3.55µM*,-4.6,6.9%,8.8%,-0.1%,-5.2%,24.3µM*
COc1cccc2c3c(c(C)nc12)CC(C)O3 (centres undefined),7.94µM*,-23.7,-2.5%,14.3%,0.1%,-0.2%,7.69µM*
COc1cccc(C(=O)OCC(=O)NC23CC4CC(CC(C4)C2)C3)c1,-3.0%,6.5,-0.2%,-10.5%,-0.2%,.,.
SMILES,ClpP mod,Giardia killer,uPA generation,p53 reactivator,B2AR arrestin,Mito fusion yeast,ClpP inh valid
CCC(=O)Nc1ccc2nc(SCCOc3ccc(C)cc3OC)sc2c1,-3.0%,.,.,.,.,.,.
COc1cc2c(cc1OC)C(COc1ccc3c(C)cc(=O)oc3c1)N(C(=O)c1ccccc1F)CC2 (centres undefined),91.4%,.,.,.,.,.,?
Cc1cnccn1,-0.1%,.,.,.,.,.,.
Cc1cccc(-n2ncc3c(NCc4ccccn4)ncnc32)c1,?,18.6,-13.9%,?,-1.7%,-1.4%,.
Cc1c(C(=O)N2CCOCC2)sc2ncn(CC(=O)N3CCC(C)CC3)c(=O)c12,3.16µM*,4.1,0.8%,-3.2%,0.4%,-2.6%,-0.8%
O=C(Nc1cccc2cccnc12)OCc1ccccc1,.,-22.2,.,.,.,.,.
Cc1nc(N2CCC(C)CC2)c2c(C)c(C(=O)Nc3ccc4c(c3)OCCO4)sc2n1,-10.1%,8.9,?,12.7%,-0.2%,23.9%,.
COc1ccc(NC(=O)CC2C(=O)N(C)C(=S)N2CCc2ccc(F)cc2)cc1 (centres undefined),-2.1%,-4.1,6.6%,-2.7%,0.2%,17.0%,.
O=C(Nc1nc2nc(-c3ccccc3)cc(-c3ccccc3)n2n1)c1ccco1,7.94µM*,7.7,-10.5%,-13.7%,0.1%,?,12.2µM*
Cc1ccc(NC(=O)Cn2c(=O)n(CCC(C)C)c(=O)c3cccnc32)cc1C,70.9%,.,.,.,.,.,4.5%
Fc1cc2nc(-c3ccncc3)[nH]c2cc1F,3.16µM*,?,-1.3%,28.9%,-1.0%,0.7%,17.2µM*
C=CCC[C@H](CCCCC)OC(=O)/C=C/[C@@H](O)[C@H](O)C[C@@H](O)CC=C,2.5%,.,.,.,.,.,.
COc1ccc(C#Cc2c(-c3ccsc3)oc3ccc(-c4cc(OC)c(OC)c(OC)c4)cc23)cc1,45.5%,-0.4,7.3%,.,.,.,?
CCCC(=O)Nc1nnc(SCc2cc(=O)c3cc(C)ccc3[nH]2)s1,-0.8%,.,.,.,.,.,.
Cc1cc(N2CCCCC2)nc2ccc(NC(=O)c3ccc(F)cc3)cc12,22.7%,.,.,.,.,.,-8.2%
COc1ccc(NC(=O)CSc2nc3ncccc3[nH]2)cc1OC,1.4%,-20.2,-3.7%,7.1%,-0.3%,-2.4%,.
Cc1ccc2c(c1)-c1onc(C(=O)N(C)c3ccc(F)cc3)c1CO2,-2.5%,.,.,.,.,.,.
